The supplement of paper PMC7366291
Counter-ions that a name gives are not always drawn. ± gives the standard deviation of the averaged measurements.

The compounds below were run on Danio rerio Tg(wt1b:EGFP) embryo, pronephros (assay: fraction of imaged embryos annotated as normal kidney; higher = less nephrotoxic; extreme values may be limits of the assay). Conditions: 25 µM; exposure: 24-48 hpf.
How it was run: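 Dechorionated Tg(wt1b:EGFP) zebrafish embryos were incubated with 25 μM compound in 0.5% DMSO, 5 mM HEPES-buffered E3 and 0.003% PTU from 24 to 48 hpf at 28.5°C. Pronephroi were then imaged by widefield fluorescence, and the fraction of embryos per treatment assigned by hand to the normal-kidney category is given.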

Point of comparison: CC(Cc1ccc(O)cc1)NCC(O)c1cc(O)cc(O)c1 (stereo not drawn) [Fenoterol hydrobromide], “fraction of imaged embryos annotated as normal kidney” value 1. Against it:
- NCC1(CC(=O)O)CCCCC1 [Gabapentin] — lower, 0.75
- CN1[C@@H]2CC[C@H]1C[C@@H](OC1c3ccccc3CCc3ccccc31)C2 [Deptropine citrate] — the same, 1
- c1ccc2nc(N3CCNCC3)ccc2c1 [Quipazine dimaleate salt] — lower, 0.75

Each compound was assayed on Danio rerio Tg(wt1b:EGFP) embryo, pronephros (assay: pronephric angle neck segment to proximal convoluted tubule (mean of left and right), fold change vs DMSO control; higher = larger pronephric angle). Conditions: 25 µM; exposure: 24-48 hpf.
How it was run: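 Features are reported as fold changes against the mean of same-day DMSO-treated embryos. Before that, values more than 2 SD away from the feature mean were excluded. The embryos, dechorionated Tg(wt1b:EGFP) zebrafish, had been exposed from 24 to 48 hpf at 28.5°C to 25 μM compound in 0.5% DMSO in HEPES-buffered E3 with 0.003% PTU, and distances and angles came from 16 manually set points on maximum projections of dorsal pronephros images in Fiji.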

Point of comparison: CC[N+]1(C)CCCC(OC(=O)C(O)(c2ccccc2)c2ccccc2)C1 (stereo not drawn) [Pipenzolate bromide], “pronephric angle neck segment” value 0.981 ± 0.037. Against it:
- C[C@]12CC[C@H]3[C@@H](CCC4=CC(=O)CC[C@@H]43)[C@@H]1CC[C@@H]2O [Nandrolone] — within error, 0.95 ± 0.015
- C[C@]12CC[C@@H]3c4ccc(OC(=O)N(CCCl)CCCl)cc4CC[C@H]3[C@@H]1CC[C@@H]2O [Estramustine] — higher, 1.1 ± 0.03
- CCCN1C[C@H](CSC)C[C@@H]2c3cccc4[nH]cc(c34)C[C@H]21 [Pergolide mesylate] — within error, 0.997 ± 0.029
- NCCCNCCSP(=O)(O)O [Amifostine] — within error, 1.02 ± 0.074
- CC[C@@H](C(N)=O)N1CCCC1=O [Levetiracetam] — within error, 1.011 ± 0.0044
- C[C@]12CC[C@@H](O)C[C@H]1CC[C@@H]1[C@@H]2CC[C@]2(C)C(=O)CC[C@@H]12 [3-alpha-Hydroxy-5-beta-androstan-17-one] — within error, 1 ± 0.013
- C[C@@H]1C[C@@H]([C@H](O)CC2CC(=O)NC(=O)C2)C(=O)[C@@H](C)C1 [Cycloheximide] — higher, 1.73 ± 0.19
- CC(=O)NC1CCSC1=O (racemic) [N-Acetyl-DL-homocysteine Thiolactone] — within error, 1 ± 0.066
